PubChem BioAssay (NCI)
The panel holds about 83,000 compounds, 20% with a hit somewhere; the sample as a whole holds those more often.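 Results are percent growth after 48 hours of single-concentration exposure. 100 means growth as in untreated cells, lower positive values show inhibition; negative values down to -100 show cell death.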 Activity calls are given as the source filed them. Rule for the calls: active = growth percent below 10; inactive = the rest.

Each compound was assayed on NCI-H460 lung (assay: NCI-60 one-dose screen, 48 h (100 = growth as untreated, 0 = no growth, -100 = all killed)). Conditions: 10 µM unless noted.
`O=C(CN1CCCCC1)Nc1ccc2oc(=O)ccc2c1` was tested, and the growth was 104% (inactive).
For `COc1cc(C)c(C2C(C#N)=C(N)Oc3n[nH]c(-c4cccs4)c32)cc1C(C)C` (stereo unspecified), the growth was 107% (inactive).
For `CCNC(=O)Oc1ccc(/C(=C(\C)c2ccc(Cl)cc2)c2ccc(OCCN(CC)CC)cc2)cc1`, the growth was 7.6% (active).

What follows are compounds tested on HOP-92 NSCLC in the same assay as above. Conditions: 10 µM unless noted.
For `CCOC(=O)c1cc(C(=O)c2ccc(O)c(O)c2)n2ccc(-c3ccn4c(C(=O)c5ccc(O)c(O)c5)cc(C(=O)OCC)c4c3)cc12`, the growth was 45.7% (inactive).
`CC1C(/C=N/Nc2ccccc2)C(C#N)(C#N)C1(C#N)C#N` (stereo unspecified) was tested, and the growth was 90.5% (inactive).
With `O=C(/C=C/c1ccc(C(F)(F)F)cc1)Nc1ccc(C=C2c3ccccc3C(=O)c3ccccc32)cc1` the growth was 55.6% (inactive).
For `CC/C=C\C[C@H](O)C/C=C1/C(=O)C=C[C@@]1(C)C/C=C\CCCC(=O)OC`, the growth was 99.6% (inactive).
For `COc1cc(-c2nn(-c3ccc(C(=O)O)cc3)cc2C(=O)O)ccc1O`, the growth was 58.8% (inactive).
In the case of `COc1ccc(O)c(N=Nc2nccs2)c1`, the growth is reported as 49.4% (inactive).
With `NCCNc1nc(Nc2ccc(-c3nc4ccccc4[nH]3)cc2)c2cn[nH]c2n1` the growth was 60.4% (inactive).
For `COc1cc(-c2nn(-c3ccc(Br)cc3)cc2C(=O)O)ccc1O`, the growth was 94.5% (inactive).
In the case of `OCCN1CCN(c2nc(Nc3ccc(-c4nc5ccccc5[nH]4)cc3)c3cn[nH]c3n2)CC1`, the growth is reported as -83.4% (active).
`O=c1oc2c(C(F)(F)F)cccc2cc1-c1csc(Nc2ccc(OCCF)cc2)n1` was tested, and the growth was 27.4% (inactive).
With `N#Cc1nnn(-c2ccc(S(N)(=O)=O)cc2)c1NC(=O)CCl` the growth was 96.1% (inactive).
In the case of `C=C1C(=O)O[C@H]2[C@H]1CC/C(C=Nc1ccc(C(F)(F)F)cc1N)=C\CC[C@@]1(C)O[C@@H]21`, the growth is reported as 27% (inactive).
`CSc1ccc(-c2ccccc(=O)c2O)cc1` was tested, and the growth was 49.5% (inactive).
In the case of `Clc1ccc2c(NCCNc3nc(N4CCCCC4)nc4ccccc34)ccnc2c1`, the growth is reported as -16% (active).
With `Cn1ccnc1C(=O)/C=C/c1ccc(CC(=O)Nc2ccccc2)cc1` the growth was 26.6% (inactive).
For `CC(C)CSc1nc(N)nc2c1ncn2C1OC(CO)C(O)C1O` (stereo unspecified), the growth was 147% (inactive).
With `Cc1cc(N[C@@H]2CCC[C@H](Nc3ccnc4cc(Cl)ccc34)C2)nc(N2CCCCCC2)n1` the growth was -77.7% (active).
For `CC(C)(CCCN=C(N)Nc1ccc(Cl)cc1)c1ccc(F)cc1`, the growth was 28% (inactive).
With `COc1ccc(-c2nc(SCC(=O)Nc3ccc(C(=O)/C=C/c4ccc(Cl)cc4)cc3)[nH]c(=O)c2C#N)cc1` the growth was 81.7% (inactive).
With `FC(F)(F)Oc1ccc2nc3nc4ccc[nH]c4cc3c2c1` the growth was 84.7% (inactive).
For `CCOC(=O)C(C)(C#N)C1C=CCCC1` (stereo unspecified), the growth was 78.2% (inactive).
With `O=C1/C(=C/c2ccc(OCCCOc3ccc(Cl)cc3)cc2)N=C2SCCCN12` the growth was 92.5% (inactive).
In the case of `COc1cc(-c2nn(-c3ccc(C)cc3)cc2C(=O)O)ccc1O`, the growth is reported as 97.7% (inactive).
In the case of `CC(=O)c1cc2c(N)c(C(=O)Nc3cccc(F)c3C)sc2nc1C`, the growth is reported as 73.1% (inactive).
`COc1ccc(C2C(C#N)=C(N)Oc3n[nH]c(-c4cccs4)c32)cc1I` (stereo unspecified) was tested, and the growth was 88.2% (inactive).
In the case of `CC(=O)c1cc(C(=O)c2ccc3c(c2)Sc2ccccc2N3)n2ccccc12`, the growth is reported as 46.1% (inactive).
With `CCOC(=O)c1c(C(=O)OCC)c2cc(-c3ccn4c(C(=O)c5ccccc5)c(C(=O)OCC)c(C(=O)OCC)c4c3)ccn2c1C(=O)c1ccccc1` the growth was 52.4% (inactive).
`Cc1cc(N2CCCC2)nc(NC2CCCC(Nc3ccnc4cc(Cl)ccc34)C2)n1` (stereo unspecified) was tested, and the growth was -82.7% (active).
In the case of `COc1ccc2c(c1)CC/C(=C\c1cncc(Br)c1)C2=O`, the growth is reported as 84.4% (inactive).
`CCc1nc(N)nc(N)c1C#CC(C)c1ccc(-c2ccncc2)cc1Cl` (stereo unspecified) was tested, and the growth was 6.88% (active).
In the case of `CC(=O)O[C@H]1C(=O)[C@@]2(C)[C@H]([C@H](OC(=O)c3ccccc3)[C@]3(O)C[C@H](OC(=O)[C@H](OC(=O)CCC(=O)OC4CCC(S/N=C(N)/N=C(\N)N(C)C)CC4)[C@@H](NC(=O)c4ccccc4)c4ccccc4)C(C)=C1C3(C)C)[C@]1(OC(C)=O)CO[C@@H]1C[C@@H]2O` (stereo partly specified), the growth is reported as 54.9% (inactive).
In the case of `CCNC(=O)Oc1ccc(/C(=C(\C)c2ccc(Cl)cc2)c2ccc(OCCN3CCCCC3)cc2)cc1`, the growth is reported as 68.8% (inactive).
In the case of `CCOc1ccc(C(C)=O)cc1NC(=O)c1cccc(-c2nnn(CC)n2)c1`, the growth is reported as 42.5% (inactive).
In the case of `CC/C=C\C[C@H]1C/C=C2/C(=O)C=C[C@H]2C/C=C\CCCC(=O)O1`, the growth is reported as 51.2% (inactive).
In the case of `COc1cccc2c1C(=O)c1c(O)c3c(c(O)c1C2=O)C[C@](O)(C(=O)CO)C[C@H]3O[C@@H]1C[C@@H](NC(=O)CCCCCN(C)C2(c3ccc(F)cc3)CC3CCC2C3)[C@H](O)[C@@H](C)O1` (stereo partly specified), the growth is reported as 51.6% (inactive).
For `O=C(CN1CCCCC1)Nc1ccc2oc(=O)ccc2c1`, the growth was 91.3% (inactive).
With `COc1cc(C)c(C2C(C#N)=C(N)Oc3n[nH]c(-c4cccs4)c32)cc1C(C)C` (stereo unspecified) the growth was 99.7% (inactive).
`CCNC(=O)Oc1ccc(/C(=C(\C)c2ccc(Cl)cc2)c2ccc(OCCN(CC)CC)cc2)cc1` was tested, and the growth was 57.9% (inactive).
